Results filed as inconclusive are left out. The source made the active and inactive calls. Unless noted, the call rests on the fitted dose curve; in most records, active means well fitted curve in the direction sought with a large enough effect in the repeat runs; inconclusive means weak or mixed curves; inactive means no such curve, though single readings can be large; an effect the other way counts as inactive or inconclusive.
Assays:
[1] = qHTS assay to identify small molecule antagonists of the estrogen related receptor (ERR) signaling pathway from Tox21 library - cell viability counter screen (AID 1224834); further: nearly all actives have a fitted effect of over 30% in size
Outline: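 Viability readout (CellTiter-Fluor fluorescence, 30 min at 37 C) multiplexed with the ERR assay; cells treated 17.5 h at 37 C with compounds delivered in DMSO.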

[2] = biological target: Luciferin 4-monooxygenase (Photinus pyralis) (UniProt P08659); experiment: qHTS assay to identify small molecule inhibitors of firefly luciferase (AID 1224835); further: nearly all actives have a fitted effect of over 25% in size; further: potency means the concentration at half of the fitted maximal effect
Luciferin 4-monooxygenase (Photinus pyralis), sequence (P08659 whole entry, looked up): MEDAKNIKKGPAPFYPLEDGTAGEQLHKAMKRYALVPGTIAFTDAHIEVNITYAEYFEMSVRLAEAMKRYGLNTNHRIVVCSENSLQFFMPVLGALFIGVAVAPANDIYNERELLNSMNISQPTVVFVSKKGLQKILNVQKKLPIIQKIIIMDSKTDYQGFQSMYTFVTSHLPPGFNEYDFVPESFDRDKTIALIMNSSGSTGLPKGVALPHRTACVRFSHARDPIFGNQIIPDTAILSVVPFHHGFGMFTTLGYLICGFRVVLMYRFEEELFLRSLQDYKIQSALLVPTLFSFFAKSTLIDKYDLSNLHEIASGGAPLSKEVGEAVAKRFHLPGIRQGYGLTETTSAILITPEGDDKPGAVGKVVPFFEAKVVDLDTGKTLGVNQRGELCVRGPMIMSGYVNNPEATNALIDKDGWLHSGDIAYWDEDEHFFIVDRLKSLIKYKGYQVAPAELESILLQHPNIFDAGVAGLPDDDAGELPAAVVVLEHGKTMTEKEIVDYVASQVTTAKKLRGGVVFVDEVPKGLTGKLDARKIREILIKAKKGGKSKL
Outline: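 Biochemical qHTS: compounds run as interplate titrations against purified firefly enzyme, with D-luciferin and ATP each at its KM concentration. Light output recorded by CCD imaging.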

[3] = qHTS assay to identify small molecule agonists of the constitutive androstane receptor (CAR) signaling pathway - cell viability counter screen (AID 1224836); further: nearly all actives have a fitted effect of over 45% in size
Outline: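 Cells were seeded and incubated 4 hrs. Compounds were added across 15 concentrations together with PK11195 at 0.75 uM final. Plates were incubated 23 hrs at 37 C. CellTiter-Fluor was added and fluorescence measured.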

[4] = qHTS assay to identify small molecule antagonists of the constitutive androstane receptor (CAR) signaling pathway - cell viability counter screen (AID 1224837); further: nearly all actives have a fitted effect of over 45% in size
Outline: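 Fluorescence from CellTiter-Fluor served as the viability signal. Human hepatoma HepG2 cells stably bearing hCAR and CYP2B6-2.2kb received compound plus CITCO (50 nM final) for 23 hr.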

[5] = biological target: Nuclear receptor subfamily 1 group I member 3 (Homo sapiens) (UniProt Q14994); experiment: qHTS assay to identify small molecule antagonists of the constitutive androstane receptor (CAR) signaling pathway (AID 1224838);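 further: HepG2 cells stably expressing hCAR with CYP2B6 luciferase reporter stimulated by CITCO; nearly all actives have a fitted effect of over 40% in size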
Nuclear receptor subfamily 1 group I member 3 (Homo sapiens), sequence (Q14994 whole entry, looked up): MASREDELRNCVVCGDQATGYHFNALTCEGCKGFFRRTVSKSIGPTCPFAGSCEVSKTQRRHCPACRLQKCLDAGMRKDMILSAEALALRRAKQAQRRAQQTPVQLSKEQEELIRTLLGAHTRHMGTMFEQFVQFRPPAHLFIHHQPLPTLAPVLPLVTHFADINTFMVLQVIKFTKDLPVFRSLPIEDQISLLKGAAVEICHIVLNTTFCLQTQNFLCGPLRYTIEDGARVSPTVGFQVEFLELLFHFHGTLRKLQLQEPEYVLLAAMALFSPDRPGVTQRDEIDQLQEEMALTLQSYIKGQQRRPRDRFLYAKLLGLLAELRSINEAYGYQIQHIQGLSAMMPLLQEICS
Outline: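 Quantitative HTS in double-stable HepG2-CYP2B6-hCAR cells. After 4 h plating, cells get compound (15 concentrations) and CITCO at 50 nM final, incubate 24 h at 37 C, then ONE-Glo luminescence is read.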

[6] = biological target: Nuclear receptor subfamily 1 group I member 3 (Homo sapiens) (UniProt Q14994); experiment: qHTS assay to identify small molecule agonists of the constitutive androstane receptor (CAR) signaling pathway (AID 1224839); further: nearly all actives have a fitted effect of over 15% in size; further: potency means the concentration at half of the fitted maximal effect;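 on activation: HepG2 cells stably carrying human CAR and a CYP2B6 luciferase reporter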
Outline: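 Cells were plated and incubated 4 hrs, then dosed with compounds at 15 concentrations. PK11195 was added to 0.75 uM final. After 24 hrs at 37 C, luciferase luminescence was measured.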

[7] = qHTS assay to identify small molecule antagonists of the estrogen related receptor signaling pathway with the pleiotropic PPARgamma coactivator (PGC) from Tox21 10K library - cell viability counter screen (AID 1224840; active means well fitted cell-killing curve with a large enough effect in the repeat runs, not every such curve was filed as active; further: nearly all actives have a fitted effect of over 40% in size)
Outline: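 Compounds in DMSO, alongside positive and negative controls, were pinned onto PGC/ERR cells (2,000 per well). Exposure lasted 17.5 hours at 37 C, followed by a 30-minute CellTiter-Fluor incubation and fluorescence reading.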

[8] = qHTS assay to identify small molecule agonists of the hypoxia (HIF-1) signaling pathway - cell viability counter screen (AID 1224844; calls by dose curve; further: nearly all actives have a fitted effect of over 50% in size)
Outline: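 Luminescent ATP content (CellTiter-Glo, 30 min, room temperature) served as the viability measure in HRE-bla ME-180 cells exposed to compounds for 17 hrs in low-serum medium (0.5% dialyzed FBS).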

[9] = qHTS assay to identify small molecule agonists of H2AX (AID 1224845; active means well fitted activation curve with a large enough effect in the signal ratio in the repeat runs, not every such curve was filed as active; the % refers to the signal ratio)
Outline: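 Wild-type CHO-K1 cells, plated overnight, exposed 3hr at 37C to 15 concentrations (0.76% DMSO final). Lysed, then HTRF anti-pH2AX (S139) cryptate and anti-H2AX-d2 antibodies, 24 hr room temperature; 665/620 nm emission read.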

[10] = qHTS assay to identify small molecule agonists of the hypoxia (HIF-1) signaling pathway (AID 1224846; active means well fitted activation curve with a large enough effect in the signal ratio in the repeat runs, not every such curve was filed as active; the % refers to the signal ratio)
Outline: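 Measured by blue/green FRET after loading CCF4-AM: beta-lactamase expressed from a hypoxia response element in ME-180 cells. Test agents were delivered in DMSO and left 17 hrs; cells had been plated 5 hrs earlier in low-serum (0.5% dialyzed FBS) medium.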

[11] = qHTS assay to identify small molecule agonists of H2AX - cell viability counter screen (AID 1224847; calls by dose curve; further: top concentration of the series differs between compounds; nearly all actives have a fitted effect of over 30% in size)
Outline: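 Cytotoxicity counter screen in wild-type CHO-K1 cells: a 3 hr compound treatment at 37C across 15 concentrations, followed by CellTiter-Glo luminescence to gauge viable cells.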

[12] = qHTS RealTime-Glo MT Cell Viability Assay in HEK293 cells - 32 hour (AID 1224868); further: top concentration of the series differs between compounds; nearly all actives have a fitted effect of over 50% in size
Outline: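 Viability tracked continuously by luminescence as live cells reduce a prosubstrate for NanoLuc; HEK293 cells preincubated 5 h, compound-treated at 37 C, and read at 0, 8, 16, 24, 32 and 40 h.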

[13] = A CellTox Green Cytotoxicity Assay to monitor cytotoxicity in HEK293 cells - 0 hour (AID 1224869); further: nearly all actives have a fitted effect of over 50% in size
Outline: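 Each value comes from one timepoint of a single continuous run in which HEK293 cells with CellTox Green were exposed to compound for up to 40 h at 37 C, dye fluorescence rising with cell death.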

[14] = qHTS RealTime-Glo MT Cell Viability Assay in HepG2 cells - 40 hour (AID 1224870); further: nearly all actives have a fitted effect of over 50% in size
Outline: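 HepG2 cells (600/well) mixed with RealTime-Glo MT reagent, settled 5 h at 37 C/5% CO2 before compound addition. Nonlytic NanoLuc luminescence from viable-cell prosubstrate reduction read repeatedly during 40 h treatment at 37 C.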

[15] = qHTS assay to identify small molecule antagonists of the estrogen related receptor signaling pathway with the pleiotropic PPARgamma coactivator (PGC) from Tox21 10K library (AID 1224841; call rule not given here)
Outline: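 Compound exposure ran 18 hours at 37 C in PGC/ERR cells (2,000/well) that had first rested 6 hours in a 37 C/5% CO2 incubator. Luciferase activity was then detected with One-Glo after a 30-minute room-temperature step.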

[16] = qHTS assay to identify small molecule agonists of the estrogen related receptor signaling pathway with the pleiotropic PPARgamma coactivator (PGC) from Tox21 10K library (AID 1224842); further: nearly all actives have a fitted effect of over 15% in size
Outline: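 PGC/ERR reporter cell line, 2,000 cells per well, incubated 6 h at 37 C before 23 nL compound in DMSO was added. After 18 h at 37 C, One-Glo luminescence read following 30 min at room temperature.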

[17] = qHTS assay to identify small molecule agonists of the estrogen related receptor (ERR) signaling pathway from Tox21 library (AID 1224849; calls by dose curve; further: nearly all actives have a fitted effect of over 15% in size); conditions: ERR reporter cell line, ONE-Glo luciferase, 18 h; at 92.4 µM (top of the series) unless noted
Outline: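 We plated ERR reporter cells, waited 6 h, added compounds in DMSO by pin tool and incubated them 18 h at 37 C. ONE-Glo was then added and luminescence read after 30 min.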

[18] = qHTS RealTime-Glo MT Cell Viability Assay in HepG2 cells - 24 hour (AID 1224867); further: nearly all actives have a fitted effect of over 50% in size
Outline: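 Viability was tracked continuously by NanoLuc luminescence from prosubstrate reduced by living HepG2 cells, at successive time points over 40 h of compound exposure. Cells with reagent were preincubated 5 h at 37 °C before compound addition.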

[19] = biological target: Thyrotropin receptor (Homo sapiens) (UniProt P16473); experiment: qHTS assay to identify small molecule agonists of the thyroid stimulating hormone receptor (TSHR) signaling pathway (AID 1224843; calls by dose curve; further: nearly all actives have a fitted effect of over 45% in size; further: potency means the concentration at half of the fitted maximal effect)
Thyrotropin receptor (Homo sapiens), sequence (P16473 whole entry, looked up): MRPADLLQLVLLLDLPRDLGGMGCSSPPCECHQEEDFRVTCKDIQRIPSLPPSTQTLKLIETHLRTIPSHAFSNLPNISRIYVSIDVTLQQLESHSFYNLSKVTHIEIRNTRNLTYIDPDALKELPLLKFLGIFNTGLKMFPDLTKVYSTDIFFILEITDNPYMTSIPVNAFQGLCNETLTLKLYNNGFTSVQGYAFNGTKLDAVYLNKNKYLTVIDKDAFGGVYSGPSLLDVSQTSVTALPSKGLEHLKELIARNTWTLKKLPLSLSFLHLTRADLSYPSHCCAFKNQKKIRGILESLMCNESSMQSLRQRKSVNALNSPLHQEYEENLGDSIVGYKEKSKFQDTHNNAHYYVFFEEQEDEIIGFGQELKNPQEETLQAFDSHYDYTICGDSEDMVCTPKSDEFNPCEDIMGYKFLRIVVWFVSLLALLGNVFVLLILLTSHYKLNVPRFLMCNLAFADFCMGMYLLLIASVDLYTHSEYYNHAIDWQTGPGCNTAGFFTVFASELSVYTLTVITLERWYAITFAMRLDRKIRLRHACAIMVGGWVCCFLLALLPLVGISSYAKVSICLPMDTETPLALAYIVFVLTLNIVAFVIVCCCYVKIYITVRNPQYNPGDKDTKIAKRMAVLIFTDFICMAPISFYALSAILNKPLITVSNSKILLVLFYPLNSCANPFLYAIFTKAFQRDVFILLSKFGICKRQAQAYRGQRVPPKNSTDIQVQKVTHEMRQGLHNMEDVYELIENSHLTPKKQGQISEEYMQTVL
Outline: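 TSHR-HEK293 cells in agonist mode, 30 min room-temperature step, then cAMP measured by competitive HTRF (cAMP-d2 with anti-cAMP cryptate) after 1 h at room temperature. Tested at 15 concentrations in triplicate.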

[20] = qHTS assay to identify small molecule antagonists of the estrogen related receptor (ERR) signaling pathway from Tox21 library (AID 1224848); further: nearly all actives have a fitted effect of over 50% in size
Outline: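 ERR reporter cell line (from NTP) seeded 2,000 cells/well, rested 6 h at 37 C/5% CO2, then pin-dosed with compounds in DMSO. After 18 h at 37 C, ONE-Glo added; luminescence read after 30 min at room temperature.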
On the % scale 0 is the no-effect control and ±100 the full control effect.

OC(c1ccc(F)cc1)(c1cncnc1)c1ccccc1Cl (centres undefined)
inactive: Potency [1] | Potency [2] | Potency [3] | Potency [4] | Potency [5] | Potency [6] | Potency [7] | Potency [8] | Potency [9] | outcome [10] | Potency [11] | Potency [12] | Potency [13] | Potency [14]

CCOP(=S)(Oc1cnc(C(C)(C)C)nc1)OC(C)C (centres undefined)
inactive: Potency [1] | Potency [2] | Potency [3] | Potency [4] | Potency [5] | Potency [7] | Potency [15] | outcome [16] | Potency [8] | outcome [10] | activity change, positive = activation [17] -20.7% | Potency [18] | Potency [12] | Potency [13] | Potency [14]

NC(=O)O
inactive: Potency [1] | Potency [2] | Potency [3] | Potency [4] | Potency [5] | Potency [7] | Potency [19] | Potency [8] | Potency [9] | outcome [10] | Potency [11] | Potency [20] | activity change, positive = activation [17] -1.74% | Potency [18] | Potency [12] | Potency [13] | Potency [14]

NC1=NC(=O)C(c2ccccc2)O1 (centres undefined)
inactive: Potency [1] | Potency [2] | Potency [3] | Potency [4] | Potency [6] | Potency [7] | Potency [19] | Potency [8] | Potency [9] | outcome [10] | Potency [11] | Potency [18] | Potency [12] | Potency [13] | Potency [14]

O=[N+]([O-])c1cccc2cccnc12
inactive: Potency [1] | Potency [2] | Potency [3] | Potency [4] | Potency [5] | Potency [7] | Potency [19] | Potency [9] | outcome [10] | Potency [11] | Potency [12] | Potency [13] | Potency [14]

CC(C)(C)C(=O)C(Oc1ccc(Cl)cc1)n1cncn1 (centres undefined)
inactive: Potency [1] | Potency [2] | Potency [3] | Potency [4] | Potency [5] | Potency [6] | Potency [7] | Potency [8] | Potency [9] | Potency [11] | Potency [18] | Potency [13] | Potency [14]

C[C@]1(O)CC[C@H]2[C@@H]3CCC4=CC(=O)CC[C@]4(C)[C@@]3(F)[C@@H](O)C[C@@]21C
inactive: Potency [1] | Potency [2] | Potency [3] | Potency [4] | Potency [7] | Potency [19] | Potency [8] | Potency [9] | outcome [10] | Potency [11] | Potency [18] | Potency [12] | Potency [13] | Potency [14]

ClC(Cl)C(Cl)Cl
inactive: Potency [1] | Potency [2] | Potency [3] | Potency [4] | Potency [5] | Potency [6] | Potency [7] | Potency [9] | outcome [10] | Potency [11] | Potency [12] | Potency [13] | Potency [14]

Clc1ccccc1N1CCNCC1
inactive: Potency [1] | Potency [2] | Potency [3] | Potency [4] | Potency [7] | Potency [19] | Potency [8] | Potency [9] | outcome [10] | Potency [11] | Potency [18] | Potency [12] | Potency [13] | Potency [14]

COc1cc(OC)nc(Oc2cccc(Oc3nc(OC)cc(OC)n3)c2C(=O)O)n1
inactive: Potency [1] | Potency [2] | Potency [3] | Potency [4] | Potency [5] | Potency [6] | Potency [7] | Potency [8] | Potency [9] | outcome [10] | Potency [12] | Potency [13] | Potency [14]

O=C(O)C(Br)CBr (centres undefined)
inactive: Potency [1] | Potency [2] | Potency [3] | Potency [4] | Potency [7] | Potency [19] | Potency [8] | Potency [9] | outcome [10] | Potency [11] | Potency [18] | Potency [12] | Potency [13] | Potency [14]

CN1CCC(O)(c2ccc(F)cc2)C(C(=O)c2ccc(F)cc2)C1 (centres undefined)
inactive: Potency [1] | Potency [2] | Potency [3] | Potency [4] | Potency [6] | Potency [7] | Potency [15] | outcome [16] | Potency [19] | Potency [8] | Potency [9] | outcome [10] | Potency [11] | Potency [20] | activity change, positive = activation [17] 0.426% [at 42.5 µM] | Potency [18] | Potency [12] | Potency [13]

CC(C)COP(=O)(OCC(C)C)OCC(C)C
inactive: Potency [1] | Potency [2] | Potency [3] | Potency [4] | Potency [7] | Potency [15] | outcome [16] | Potency [8] | outcome [10] | Potency [20] | activity change, positive = activation [17] -2.2% | Potency [18] | Potency [12] | Potency [13] | Potency [14]

CC(C)NCC(O)c1ccc(N)c(C#N)c1 (centres undefined)
active: Potency [19] 0.0021 µM
inactive: Potency [1] | Potency [2] | Potency [3] | Potency [4] | Potency [5] | Potency [7] | Potency [9] | outcome [10] | Potency [11] | Potency [12] | Potency [13] | Potency [14]

CCOP(=S)(OCC)Oc1cc(-c2ccccc2)on1
inactive: Potency [1] | Potency [3] | Potency [4] | Potency [5] | Potency [7] | Potency [8] | Potency [9] | outcome [10] | Potency [11] | Potency [18] | Potency [12] | Potency [13] | Potency [14]
active: Potency [2] 31.7 µM | Potency [6] 34.4 µM

[Cl][Sn]([Cl])([Cl])[Cl]
inactive: Potency [1] | Potency [2] | Potency [3] | Potency [4] | Potency [5] | Potency [6] | Potency [7] | Potency [8] | Potency [9] | outcome [10] | Potency [11] | Potency [18] | Potency [14]

CC(C)CC(N(C)C)C1(c2ccc(Cl)cc2)CCC1 (centres undefined)
inactive: Potency [1] | Potency [2] | Potency [3] | Potency [4] | Potency [7] | Potency [15] | outcome [16] | Potency [19] | Potency [8] | Potency [9] | outcome [10] | Potency [20] | activity change, positive = activation [17] 1.9% [at 42.5 µM] | Potency [18] | Potency [12] | Potency [13] | Potency [14]

CC1=NNC(=O)N(/N=C/c2cccnc2)C1
inactive: Potency [1] | Potency [2] | Potency [3] | Potency [4] | Potency [7] | Potency [15] | outcome [16] | Potency [19] | Potency [8] | Potency [9] | outcome [10] | Potency [11] | Potency [20] | activity change, positive = activation [17] -0.152% | Potency [12] | Potency [13] | Potency [14]

CCOC(=O)CP(=O)(OCC)OCC
inactive: Potency [1] | Potency [2] | Potency [3] | Potency [4] | Potency [7] | Potency [15] | outcome [16] | Potency [19] | Potency [9] | outcome [10] | Potency [11] | Potency [20] | activity change, positive = activation [17] 4.99% | Potency [12] | Potency [13] | Potency [14]

Source: PubChem BioAssay (Tox21)
